The supplement of paper PMC10720658
± gives the standard deviation of the averaged measurements.

System: AEK1 (Tb927.3.2440)
Assay: percent reduction in TR-FRET probe signal relative to DMSO control; higher = stronger displacement of ATP-site probe (binding)
Details: 1 µM; incubation time 1 h

| SMILES | percent reduction in TR-FRET probe signal [%] |
| --- | --- |
| COc1cc2ncc(-c3ccccc3)nc2cc1OC [Tyrphostin AG 1296] | -3.11 ± 5.3 |
| O=C(NCc1ccccc1)c1csc(Nc2ccncn2)n1 [Thiazovivin] | 10.4 ± 11 |
| CN(c1ncccc1CNc1nc(Nc2ccc3c(c2)CC(=O)N3)ncc1C(F)(F)F)S(C)(=O)=O.O=S(=O)(O)c1ccccc1 | 37.1 ± 14 |
| O=C(NC[C@H](O)CO)c1ccncc1Nc1ccc(I)cc1F | 8.42 ± 5 |
| C[C@@H](N)[C@H]1CC[C@H](C(=O)Nc2ccncc2)CC1.Cl.Cl | 2.66 ± 6.8 |
| CNc1nc(Nc2cnn([C@H]3CCN(C4COC4)C[C@@H]3F)c2Cl)ncc1C(F)(F)F | 9.94 ± 3.4 |
| Cn1cc(C=C2C(=O)Nc3cccnc32)c2ccccc21 | -3.06 ± 6 |
| Cn1cnc(N)c2ncnc1-2 [3-Methyladenine (3-MA)] | -2.13 ± 5.3 |
| COc1cc(Nc2ncc3c(n2)-c2ccc(Cl)cc2C(c2c(F)cccc2OC)=NC3)ccc1C(=O)O [Alisertib (MLN8237)] | 2.08 ± 9.1 |
| COc1ccc(Cl)cc1NC(=O)Nc1cc(C)nc2ccccc12 | -2.86 ± 7.3 |
| O=C(Nc1nc2cccc(-c3ccc(CN4CCS(=O)(=O)CC4)cc3)n2n1)C1CC1 [Filgotinib (GLPG0634)] | 9.11 ± 14 |
| Nc1nccc(Oc2ccc(NC(=O)c3c[nH]cc(-c4ccc(F)cc4)c3=O)cc2F)c1Cl | 24.6 ± 15 |
| Cn1c(=O)c(F)c(Nc2ccc(I)cc2F)c2c(=O)n(C[C@@H](O)CO)cnc21 | 10.1 ± 14 |
